This passage reports Potency results from PubChem BioAssay AID1460 (National Center for Advancing Translational Sciences (NCATS), 2008).

About 5,800 (2.1%) of roughly 270,000 compounds were called active. A call without a number means that no potency is given here. Another 16% or so got no clear call; they are omitted. Calls follow the shape of the dose curve; as a rule, active = well fitted inhibition curve with a large enough effect; inconclusive = small, poorly fitted or top-dose-only effect; inactive = flat fitted curve, though single readings scatter. The full list was thinned out, with actives kept by preference.
Potency is read from the fitted curve at half-maximal effect.

Sequence of Microtubule-associated protein tau (Homo sapiens) (P10636 561-689 P618L limits assumed): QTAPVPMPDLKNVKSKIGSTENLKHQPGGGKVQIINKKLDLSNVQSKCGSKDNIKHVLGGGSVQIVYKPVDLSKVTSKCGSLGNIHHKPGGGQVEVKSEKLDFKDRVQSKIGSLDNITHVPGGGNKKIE

This test has as its target Microtubule-associated protein tau (Homo sapiens) (UniProt P10636). As to the kind of experiment: qHTS for Inhibitors of Tau Fibril Formation, Thioflavin T Binding. Also: nearly all actives have a fitted effect of over 55% in size. As to conditions: recombinant tau K18 P301L (four-repeat tau fragment), heparin-induced fibrillization, ThT fluorescence; series mostly up to 57.4 µM. The method in brief:
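In this qHTS, human K18 P301L tau is incubated with compound and heparin for 6 hr at 37 C, and Thioflavin T fluorescence then reports fibril load.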
(In general: Quantitative high-throughput screening tests each substance at several concentrations.)
For the compound `COc1cccc(CNC(=O)C(=O)NCC(c2cccs2)S(=O)(=O)c2ccccc2)c1` (stereo not drawn), the Potency result was “inactive”.
With `Cc1ccc(NN=Nc2nc3c([nH]2)c(=O)n(C)c(=O)n3C)cc1`, the Potency is 28.2 µM (active).
With `CCOCCCn1c(SCC(=O)Nc2ccc(CC)cc2)nc2ccccc2c1=O` the entry was “inactive”.
With `CCN(CC)c1ccc2c(Nc3ccccc3)c(C=O)c(=O)oc2c1` the entry was “inactive”; with `COCCNc1ncnc2c1c(-c1ccccc1)cn2-c1ccc(C)c(Cl)c1`, “inactive”.
In the case of `COc1ccc(OC)c(-c2noc(N3CCN(c4cc(Cl)ccc4C)CC3)n2)c1`, the Potency entry was “inactive”.
With `O=C(Nc1ccc(Oc2ccccc2)cc1)C1CCN(S(=O)(=O)c2ccc(Cl)cc2)CC1` the entry was “inactive”; with `CCNC(=O)N1c2ccccc2Sc2ccccc21`, “inactive”.
With `COCC(=O)N=Nc1c(O)[nH]c2ccccc12` the entry was “inactive”.
In the case of `N#CCC(=O)N/N=C/c1ccc(SCC(=O)Nc2ccccc2)o1` it was 25.1 µM (active).
On to `COc1ccc(C(=O)Nc2onc3c2CCCC3)cc1`, for which the Potency entry is “inactive”.
Turning to `COc1ccc(Cl)cc1C(=O)NNC(=S)NC(=O)/C=C/c1ccco1`, the Potency was 11.2 µM (active).
With `CCCS(=O)(=O)N1CCCC(C(=O)NCc2ccco2)C1` (stereo not drawn) the entry was “inactive”.
In the case of `COCCNC(=O)CSc1c(C)cnc2c1c(=O)n(C)c(=O)n2C` it was “inactive”.
With `COc1cc(-c2cc3n(C)c(C)c(CCC(=O)Nc4ccc(F)cc4)c(=O)n3n2)cc(OC)c1OC` the entry was “inactive”; with `O=C(NCc1ccccn1)c1cc(-c2ccccc2Cl)on1`, “inactive”; with `CC(C)c1ccc(C2CC(=O)N3CN(C4CCCCC4)CSC3=C2C#N)cc1` (stereo not drawn), 22.4 µM (active).
As to `COc1ccc(C2CC(=O)N(Cc3ccccc3C)c3c2c(C)nn3-c2nc(C)cc(C)n2)c(OC)c1` (stereo not drawn), the Potency entry is “inactive”.
Regarding `Cc1cccc(-n2c(=O)c3c(c4cc(C)ccc4n3C)n(CC(=O)Nc3ccccc3Cl)c2=O)c1`, the Potency entry was “inactive”.
With `CCCCN(CC)CCCNC(=O)Cn1ncc2c([nH]c3ccc(C)cc32)c1=O` the entry was “inactive”; with `Nc1nc(-c2sc3nc4c(cc3c2N)CCCC4)nc(N2CCOCC2)n1`, 3.55 µM (active); with `O=C1CN(C(=O)Nc2ccccc2C(F)(F)F)C(c2ccccc2)c2c(sc3c2CCCC3)N1` (stereo not drawn), “inactive”.
In the case of `COc1cc(/C=N/NC(=O)c2ccccc2)ccc1OS(=O)(=O)c1ccccc1` it was “inactive”; in that of `Cc1cccc(C(=O)N2CCc3cc(CNC(=O)Cc4ccc(F)cc4)ccc32)c1`, “inactive”.
For the compound `CN=c1scc(-c2cc(OC)ccc2OC)n1/N=C/c1c(C)[nH]c2ccccc12`, the Potency was 14.1 µM (active).
In the case of `COc1cccc(CNC(=O)C2CCN(S(=O)(=O)c3ccc4c(ccn4C)c3)CC2)c1` it was “inactive”.
In the case of `COc1cc(/C=N/NC(=O)CCc2n[nH]c(=O)[nH]c2=O)ccc1O` it was “inactive”.
For `CCCCn1c(=O)c2oc3ccccc3c2n(CC(=O)Nc2ccccc2OC)c1=O`, the Potency result was “inactive”.
With `Cc1cc(N/N=C/c2ccccc2F)c2ccccc2n1` the entry was “inactive”; with `CC(=O)N1CCCc2cc(S(=O)(=O)Nc3ccc(Cl)cc3F)ccc21`, “inactive”; with `COc1ccc(NS(=O)(=O)c2cc3c(cc2C)N(C(C)=O)CCO3)cc1`, “inactive”.
Regarding `COCCNC(=O)c1ccccc1NS(=O)(=O)c1ccc(C)c([N+](=O)[O-])c1`, the Potency entry is “inactive”.
With `COc1cc(/C=N/NC(=O)Nc2ccccc2)ccc1OCCOc1ccccc1C` the entry was “inactive”; with `Cc1ccc(C(=O)N2CCc3cc(CNC(=O)c4ccc(Br)cc4)ccc32)cc1`, “inactive”; with `Cc1ccc(Cl)cc1NC(=O)CSc1nc2ccccc2nc1Cc1ccccc1`, “inactive”.
Consider `CCOc1ccc(N2CC(C(=O)NCCN3C(=O)S/C(=C\c4cccnc4)C3=O)CC2=O)cc1` (stereo not drawn), for which the Potency was 22.4 µM (active).
With `CCOc1ccccc1CNC(=O)c1ccc2c(c1)nc1n2CCC(C)C1` (stereo not drawn) the entry was “inactive”; with `COc1cccc(Cn2c(CNS(=O)(=O)c3ccc(Cl)s3)nc3cccnc32)c1`, “inactive”.
Take `Cn1c(=O)sc2cc(NS(=O)(=O)c3ccc(C(C)(C)C)cc3)ccc21`: the Potency entry is “inactive”.
In the case of `Cc1cccc2c(=O)cc(CSc3ccccc3NC(=O)C(C)C)[nH]c12` it was “inactive”.
As to `COC(OC)c1ccnc(SCc2ccccc2Cl)n1`, the Potency result was “inactive”.
With `Cc1cc2nn(-c3ccc(Cl)cc3)nc2cc1NC(=O)C(C)C` the entry was “inactive”; with `O=C1CSC2(C(=O)N(Cc3ccccc3)c3ccccc32)N1c1cccc(F)c1` (stereo not drawn), “inactive”.
In the case of `O=[N+]([O-])c1cc([N+](=O)[O-])c2cccnc2c1O` it was 12.6 µM (active).
With `Cc1n[nH]c(=O)nc1N/N=C/c1cccs1` the entry was “inactive”; with `CCOC(=O)c1ccccc1C(=O)N1CCOCCOCCOCC1`, “inactive”; with `CCc1nc2onc(C)c2c(=O)n1CC(=O)O`, “inactive”.
Regarding `CCc1ccc(/C=C2\SC(N3CCOCC3)=NC2=O)cc1`, the Potency entry is “inactive”.
With `CC(=O)N1CCN(c2ccc(NCc3ccc(C(C)C)cc3)cc2)CC1` the figure was 12.6 µM (active); with `COc1ccc(S(=O)(=O)Nc2ccc(O)c(Sc3nc4ccccc4s3)c2)cc1`, “inactive”; with `O=C(CCc1ccccc1)NCc1ccc2c(c1)CCN2C(=O)c1ccccc1`, “inactive”.
With `CCN1CCN(c2ccc([N+](=O)[O-])cc2C(=O)c2ccc(Cl)cc2)CC1` the entry was “inactive”; with `COc1ccccc1CNC(=O)c1ccc(-n2c(C)cc3c2CCCC3)cc1`, “inactive”.
With `COC(=O)CCNc1ccc2c(c1)OCCO2` the entry was “inactive”.
On to `O=C(NCc1ccco1)C1CCCN(S(=O)(=O)c2ccccc2)C1` (stereo not drawn), for which the Potency result was “inactive”.
In the case of `COc1ccc(OCc2ccc(-c3nc(C#N)c(N4CCN(c5ccccc5)CC4)o3)o2)cc1` it was “inactive”.
With `COc1ccc(C(=O)Cc2cnn(-c3ccccc3)c2)c(O)c1` the entry was “inactive”; with `COc1ccc(C(=O)Nc2ccc3c(c2)OCO3)cc1OC`, “inactive”.
With `COC(=O)C1=C(C)NC(=O)NC1/C=C/c1ccccc1` (stereo not drawn) the entry was “inactive”.
For the compound `O=C1/C(=C\c2cccnc2)CN(Cc2ccccc2)C/C1=C\c1cccnc1`, the Potency is 14.1 µM (active).
For `Cc1ccc(S(=O)(=O)Nc2nc3ccccc3s2)cc1[N+](=O)[O-]`, the Potency entry is “inactive”.
With `Cc1ccc(NC(=O)CSc2nc3c(c(=O)[nH]2)CN(Cc2ccc4c(c2)OCO4)CC3)cc1C` the entry was “inactive”; with `O=C(CCN1C(=O)c2ccccc2C1=O)Nc1cccc(F)c1`, “inactive”.
